# Measured values as given in PubChem BioAssay (EPA / NIEHS).
# The source made the active and inactive calls. Rule for the calls: active = hit-call score of the fitted dose curve at least 0.9, where 1 is the maximum; inactive = score below 0.9.
# Legend:
# [1] = read-out: Interleukin-8 (IL8), CXCL8 (gene 3576); experiment: BSK_LPS_IL8: BioMAP Diversity Plus: LPS Assay for Interleukin-8 (IL8) Biomarker Activity (AID 2283078); conditions: primary human HUVEC with PBMC; actives raise or lower the signal
# Outline: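 HUVEC + PBMC co-culture, LPS-activated; test chemicals dosed, IL-8 read by ELISA at 24 h. Bidirectional curve fit vs DMSO baseline (gain or loss of signal).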
# [2] = BSK_LPS_SRB: Viability Assessment in the BioMAP Diversity Plus: LPS Assay (AID 2283079); conditions: primary human HUVEC with PBMC;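 note: total protein by sulforhodamine B absorbance as a cytotoxicity measure; measured one day after compound addition; fitted in both directions against DMSO so loss or gain of signal counts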
# Outline: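 HUVEC + PBMC co-culture, LPS-stimulated; compound 24 h. 10% TCA fix, 0.1% SRB stain, A560. Bidirectional fit vs DMSO.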
# [3] = read-out: Interleukin-1 alpha (IL1a), IL1A (gene 3552); experiment: BSK_LPS_IL1a: BioMAP Diversity Plus: LPS Assay for Interleukin-1 alpha (IL1a) Biomarker Activity (AID 2283080); conditions: primary human HUVEC with PBMC; actives raise or lower the signal
# Outline: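 HUVEC/PBMC co-culture, LPS system; 24 h after dosing; IL-1a by ELISA; gain or loss of signal fitted bidirectionally vs DMSO baseline.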
# [4] = read-out: Monocyte Chemoattractant Protein-1 (MCP1), CCL2 (gene 6347); experiment: BSK_LPS_MCP1: BioMAP Diversity Plus: LPS Assay for Monocyte Chemoattractant Protein-1 (MCP1) Biomarker Activity (AID 2283081); conditions: primary human HUVEC with PBMC; actives raise or lower the signal;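 for AC50: secreted MCP-1 protein quantified by ELISA in culture supernatant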
# Outline: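 ELISA read-out of MCP-1 after 24 h chemical dosing of a human umbilical vein endothelial cell/peripheral blood mononuclear cell co-culture stimulated with LPS. Gain or loss of signal fitted relative to DMSO controls.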
# [5] = BSK_LPS_PGE2: BioMAP Diversity Plus: LPS Assay for Prostaglandin E2 (PGE2) Biomarker Activity (AID 2283082); conditions: primary human HUVEC with PBMC; actives raise or lower the signal;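 for AC50: secreted prostaglandin E2 measured by ELISA in LPS-stimulated co-culture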
# Outline: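 LPS-activated HUVEC/PBMC co-culture; cmpd dosed, 24 h; PGE2 by ELISA; bidirectional fit vs DMSO; SRB (0.1%, TCA-fixed, 560 nm) in parallel plates for overt cytotox.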
# [6] = read-out: Macrophage colony-stimulating factor (MCSF), CSF1 (gene 1435); experiment: BSK_LPS_MCSF: BioMAP Diversity Plus: LPS Assay for Macrophage colony-stimulating factor (MCSF) Biomarker Activity (AID 2283083); conditions: primary human HUVEC with PBMC; actives raise or lower the signal
# Outline: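 HUVEC + PBMC co-culture (human primary), 24 h post-dose; M-CSF by ELISA; gain/loss of signal fitted bidirectionally vs DMSO baseline.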
# [7] = read-out: Tumor necrosis factor (Homo sapiens) (UniProt P01375); experiment: BSK_LPS_TNFa: BioMAP Diversity Plus: LPS Assay for Tumour Necrosis Factor alpha (TNFa) Biomarker Activity (AID 2283085); conditions: primary human HUVEC with PBMC; actives raise or lower the signal;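 for AC50: TNFa protein level quantified by ELISA in the co-culture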
# Outline: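 Read-out is ELISA of TNFa in primary human endothelial cell–PBMC co-cultures at 24 h after compound. Activity in either direction was fitted against DMSO.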
# [8] = read-out: Vascular cell adhesion molecule 1 (VCAM1), VCAM1 (gene 7412); experiment: BSK_LPS_VCAM1: BioMAP Diversity Plus: LPS Assay for Vascular cell adhesion molecule 1 (VCAM1) Biomarker Activity (AID 2283086); conditions: primary human HUVEC with PBMC; actives raise or lower the signal
# Outline: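 HUVEC + PBMC co-culture, LPS system; compound 24 h; VCAM-1 by ELISA; bidirectional fit vs DMSO control; parallel SRB (0.1%, TCA-fixed, 560 nm) for cytotoxicity.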
# CD38, CD38 (gene 952) = experiment: BSK_SAg_CD38: BioMAP Diversity Plus: SAg Assay for CD38 Biomarker Activity (AID 2283087); conditions: primary human HUVEC with PBMC; actives raise or lower the signal
# Outline: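 Human HUVEC plus PBMC co-culture stimulated with superantigen; CD38 measured by ELISA 24 h after chemical dosing. Fluorescence read-out, bidirectional fit against DMSO; cytotoxicity tracked in parallel by SRB and Alamar Blue.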
# Tumor necrosis factor (Homo sapiens), sequence (P01375 whole entry, looked up): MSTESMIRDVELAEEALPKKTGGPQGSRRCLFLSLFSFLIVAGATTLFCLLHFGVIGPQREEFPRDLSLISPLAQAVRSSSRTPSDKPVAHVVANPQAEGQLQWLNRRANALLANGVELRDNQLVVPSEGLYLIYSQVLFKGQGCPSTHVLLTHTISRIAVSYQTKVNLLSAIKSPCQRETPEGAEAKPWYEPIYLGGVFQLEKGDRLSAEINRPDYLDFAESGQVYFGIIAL
SMILES,outcome [1],outcome [2],outcome [3],outcome [4],outcome [5],outcome [6],outcome [7],outcome [8],"outcome (CD38, CD38 (gene 952))",AC50 [1],AC50 [2],AC50 [4],AC50 [6],"AC50 (CD38, CD38 (gene 952))",AC50 [5],AC50 [3],AC50 [7],AC50 [8]
COCC(=O)N(c1c(C)cccc1C)C(C)C(=O)OC (stereo unspecified),inactive,inactive,inactive,inactive,inactive,inactive,inactive,inactive,inactive,–,–,–,–,–,–,–,–,–
CO/N=C(/C1=NOCCO1)c1ccccc1Oc1ncnc(Oc2ccccc2Cl)c1F,–,–,inactive,–,inactive,–,inactive,inactive,–,20 µM (active),11.4 µM (active),22.1 µM (active),19.2 µM (active),22.3 µM (active),–,–,–,–
CCOP(=S)(OCC)Oc1nc(Cl)n(C(C)C)n1,inactive,inactive,inactive,inactive,–,inactive,inactive,inactive,inactive,–,–,–,–,–,14.1 µM (active),–,–,–
CCCCOCN(C(=O)CCl)c1c(CC)cccc1CC,–,–,–,–,inactive,–,–,–,–,28 µM (active),29.2 µM (active),31.8 µM (active),27 µM (active),29.4 µM (active),–,30.7 µM (active),35.1 µM (active),28.2 µM (active)
COP(=O)(OC)O/C(C)=C/C(=O)N(C)C,inactive,inactive,inactive,inactive,–,inactive,inactive,inactive,inactive,–,–,–,–,–,17.3 µM (active),–,–,–
CN/C(=N\[N+](=O)[O-])NCc1cnc(Cl)s1,inactive,inactive,inactive,inactive,inactive,inactive,inactive,inactive,inactive,–,–,–,–,–,–,–,–,–
CCOc1nc(F)cc2nc(S(=O)(=O)Nc3c(Cl)cccc3Cl)nn12,inactive,inactive,inactive,inactive,inactive,inactive,inactive,inactive,inactive,–,–,–,–,–,–,–,–,–
CC1(C)CCC(=Cc2ccc(Cl)cc2)C1(O)Cn1cncn1 (stereo unspecified),inactive,inactive,inactive,inactive,inactive,inactive,inactive,inactive,inactive,–,–,–,–,–,–,–,–,–
CC(C)Oc1cccc(NC(=O)c2ccccc2C(F)(F)F)c1,inactive,–,inactive,inactive,inactive,inactive,inactive,inactive,inactive,–,16.7 µM (active),–,–,–,–,–,–,–
COC(=O)c1c(C(F)F)nc(C(F)(F)F)c(C2=NCCS2)c1CC(C)C,inactive,–,inactive,inactive,–,–,–,inactive,–,–,31.9 µM (active),–,14.3 µM (active),25.7 µM (active),12.2 µM (active),–,8.66 µM (active),–
CCN(CC)C(=O)C(C)Oc1cccc2ccccc12 (stereo unspecified),inactive,inactive,inactive,inactive,inactive,–,inactive,inactive,inactive,–,–,–,0.274 µM (active),–,–,–,–,–
CC(C)(C)C(=O)C(Oc1ccc(Cl)cc1)n1cncn1 (stereo unspecified),inactive,inactive,inactive,inactive,inactive,inactive,inactive,inactive,inactive,–,–,–,–,–,–,–,–,–
COP(=S)(OC)SCn1nnc2ccccc2c1=O,inactive,inactive,inactive,–,–,inactive,–,–,inactive,–,–,20 µM (active),–,–,13.8 µM (active),–,5.58 µM (active),20 µM (active)
Nc1c(Cl)c(Cl)nc(C(=O)O)c1Cl,inactive,inactive,inactive,inactive,inactive,inactive,inactive,inactive,inactive,–,–,–,–,–,–,–,–,–
Cc1ccc(N=CN(C)C=Nc2ccc(C)cc2C)c(C)c1,–,–,–,–,–,–,–,–,–,33.6 µM (active),31.7 µM (active),31.7 µM (active),32.6 µM (active),29.1 µM (active),11.6 µM (active),30.2 µM (active),33.6 µM (active),26.6 µM (active)
Nc1c(Cl)c(F)nc(OCC(=O)O)c1Cl,inactive,inactive,inactive,inactive,inactive,inactive,inactive,inactive,inactive,–,–,–,–,–,–,–,–,–
COc1cc(OC)nc(NC(=O)NS(=O)(=O)c2ncccc2OCC(F)(F)F)n1,inactive,inactive,inactive,inactive,inactive,inactive,inactive,inactive,inactive,–,–,–,–,–,–,–,–,–
O=c1n(Cl)c(=O)n(Cl)c(=O)n1Cl,inactive,inactive,inactive,inactive,inactive,inactive,inactive,inactive,inactive,–,–,–,–,–,–,–,–,–
CS(=O)(=O)c1cc(C(F)(F)F)ccc1C(=O)c1cnoc1C1CC1,inactive,inactive,inactive,inactive,inactive,inactive,inactive,inactive,–,–,–,–,–,5.57 µM (active),–,–,–,–
